Most compounds without a hit are left out; they make up all but 8% or so of the library.
KB-V1 MDR tox = kills drug-selected multidrug resistant KB-V1 cells; KB-V1 MDR cells viability, CellTiter-Glo, 72 h; Potency, µM (titrated, usually from 46.1 µM), hits mostly cytotoxic; actives 3.4% (n = 400,000); also: nearly all actives have a fitted effect of over 60% in size
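Following 72 h at 37 degrees C with compound, KB-V1 cell viability was read by CellTiter-Glo luminescence, medium being phenol-red-free DMEM plus 10% FBS; concentration-response parameters came from normalized, curve-fitted qHTS data.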
HT1080NT lethal = kills 2HG-producing HT-1080-NT fibrosarcoma cells; HT-1080-NT fibrosarcoma viability, CellTiter-Glo ATP luminescence, 48 h; Potency, µM (series often up to 46.1 µM), actives largely listed as cytotoxic; actives 1.6% (n = 360,000);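 also: NT is the 2HG producing partner of a matched IDH1 knockdown line; nearly all actives have a fitted effect of over 55% in size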
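Luminescent CellTiter-Glo readout after 48 hours of compound exposure at 37 degrees C defined viability of HT-1080-NT cells. Activity was normalized to DMSO wells and cell-free media wells; concentration-response curves were fitted and assigned curve classes.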
HT1080 IDH1KD tx = toxicity to HT-1080 IDH1 knockdown cells (counter line) | HT-1080 IDH1 knockdown viability, ATP luminescence, 48 h | actives 2% (n = 360,000) | Potency, µM (series often up to 46.1 µM), usual class: cytotoxic
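Cytotoxicity counter-line: IDH1KD HT-1080, 48 h, CellTiter-Glo. Curves classed by r2, magnitude and activity.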
MCF10A rerep = inducers of DNA re-replication in MCF 10A breast cells; Potency, µM (top dose mostly 46.1 µM), hits mostly activators; MCF 10A DNA re-replication, Hoechst nuclear intensity, 48 h; actives 2.9% (n = 350,000); also: nearly all actives have a fitted effect of over 50% in size
SW480 rereplic = DNA re-replication induction in SW480 cells | SW480 DNA re-replication, Hoechst DNA content imaging, 48 h | Potency, µM (series often up to 46.1 µM), usual class: activators | actives 1.8% (n = 340,000) | AID 624297; also: nearly all actives have a fitted effect of over 55% in size
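Quantitative HTS format with DMSO vehicle controls; 48 hr drug incubation at 37 C, then 40 min Hoechst staining and scanning imager measurement at 405 nm excitation.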
KB-3-1 cytotox = KB-3-1 parental cell cytotoxicity; KB-3-1 viability, CellTiter-Glo ATP luminescence, 72 h; Potency, µM (doses to about 46.1 µM), hits mostly cytotoxic; actives 1.4% (n = 400,000); AID 1347075; also: nearly all actives have a fitted effect of over 60% in size
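Cytotoxicity in the drug-sensitive parental line KB-3-1 was scored as loss of CellTiter-Glo luminescence following 72 h incubation with compound. Values come from curve fitting of normalized concentration-response data.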
Numbers stand for hits; . = inactive; ? = inconclusive; / = no result shown; ! = repeats disagree; [ ] = another dose, or the depositor's remark. Calls follow the shape of the dose curve; as a rule, active = well fitted curve in the direction sought with a large enough effect; inconclusive = small, poorly fitted or top-dose-only effect, or another doubt; inactive = no such curve, though single readings can be large; an effect the other way counts as inactive or inconclusive.

SMILES	KB-V1 MDR tox	HT1080NT lethal	HT1080 IDH1KD tx	MCF10A rerep	SW480 rereplic	KB-3-1 cytotox
Cc1ccc2oc(=O)n(Cc3ccccc3Cl)c2c1	.	/	/	/	/	.
O=C(Nc1cccc(-c2csc(Nc3ccc(Cl)cc3)n2)c1)c1cc([N+](=O)[O-])cc(C(F)(F)F)c1	.	.	.	9.2µM	.	?
COc1ccc(C2c3c(ncn(CCCO)c3=N)Oc3ccc4ccccc4c32)cc1 (stereo not drawn)	.	20.6µM	20.6µM	?	?	?
N#Cc1c(NC(=O)C2CC(c3ccccc3O)=NO2)sc2c1CCC2 (stereo not drawn)	21µM	.	.	?	.	.
CCn1c(-c2ccc(OC)c(OC)c2)n[nH]c1=S	?	.	.	.	.	?
CN(C)/C=C1/C=C(c2ccccc2)OC1=O	.	?	?	18µM	?	.
Cc1ccc(OCc2nc(C#N)c(NCCc3ccccc3)o2)cc1	.	/	/	/	/	.
Cc1ccc(C)c(CN2CCC(CNC(=O)Nc3ccc(F)c(Cl)c3)CC2)c1	.	25.9µM	18.4µM	25.9µM	18.4µM	?
CC(=O)Nc1ccc(C(=O)N2CCCC(c3cc(C(=O)Nc4ccccc4Cl)no3)C2)cc1 (stereo not drawn)	.	?	.	/	/	.
O=C(NCc1ccccc1Cl)c1ccc2c(O)c(S(=O)(=O)c3ccccc3)c(=O)[nH]c2c1	.	/	/	/	/	.
O=C(/C=C/c1ccccc1[N+](=O)[O-])c1ccc(F)cc1	23µM	?	.	?	?	?
COc1ccc(N(CC(=O)NC(C)c2ccccc2)S(=O)(=O)c2c(C)nn(C)c2C)cc1 (stereo not drawn)	.	/	/	/	/	.
COc1cccc2c1Oc1ncccc1N(C(=O)CCC(=O)NCc1ccc(N(C)C)cc1)C2	.	/	/	/	/	.
COc1ccc(C2CCCCCN2C(=O)C2CCN(S(=O)(=O)c3cccc(C(C)=O)c3)CC2)cc1 (stereo not drawn)	18.4µM	.	.	.	?	.
Oc1ccc(/C=N/Nc2nc(N3CCCCCC3)nc(N3CCCCCC3)n2)c(O)c1	?	?	?	?	?	.
COC(=O)c1ccc(NC(=O)Nc2ccc(F)c(Cl)c2)cc1	18µM	?	?	?	.	.
COc1ccc(-c2cc3nc(C)cc(-c4ccc(OC)cc4)n3n2)cc1	.	.	.	12µM	?	.
Cc1nn(Cc2ccc(C(=O)Nc3nccs3)cc2)c(C)c1Cl	20.6µM	.	.	5.8µM	.	16.4µM
Clc1ccc(C[n+]2cc(-c3ccccc3)n3c2CCC3)cc1Cl	.	?	?	.	.	?
Oc1ccc(Br)cc1-c1cc(-c2ccc(Cl)cc2)n[nH]1	10µM	23µM	23µM	15µM	15µM	18µM
CCN(CC)c1ccc2cc(C(N)=O)c(=O)oc2c1	.	.	.	.	?	.
CC(=O)Oc1ccc2ccccc2c1C(NC(=O)Cc1ccccc1)c1ccc(Cl)cc1 (stereo not drawn)	?	?	18µM	?	.	?
COc1ccccc1-c1cc(C(=O)NC(C)c2ccccc2)no1 (stereo not drawn)	21µM	.	?	.	?	.
CC1CCCCN1C(=O)C1CCN(c2nc(-c3ccccc3)nc3c2CCC3)CC1 (stereo not drawn)	.	.	.	?	.	21µM
O=c1[nH]ncc(N/N=C\c2cccs2)c1Cl	3.26µM	.	.	.	.	?
SMILES	KB-V1 MDR tox	HT1080NT lethal	HT1080 IDH1KD tx	MCF10A rerep	SW480 rereplic	KB-3-1 cytotox
CCOC(=O)C1(CC2CC2)CCN(Cc2cnc(-c3ccc(OC)cc3)nc2)CC1	?	.	?	13µM	.	?
Cc1ccccc1C(=O)NCC(=O)N1CCN(C/C=C/c2ccccc2)CC1	.	.	.	.	.	.
O=C(N/N=C/c1ccc(N2CCCCC2)o1)c1ccccc1	.	.	?	23µM	?	?
CCN(CC)S(=O)(=O)c1ccc2c(c1)N(CC(=O)N1CCN(c3cccc(C)c3C)CC1)C(=O)CO2	.	/	/	/	/	.
Cc1ccc(-c2ccc(S(=O)(=O)N3CCN(C)CC3)cc2)cc1	13µM	.	.	.	.	.
O=c1[nH]c2cc([N+](=O)[O-])ccc2c2ccccc12	?	.	?	.	.	.
Cc1onc(-c2ccccc2)c1C(=O)Nc1sc2c(c1C#N)CCC(C)C2 (stereo not drawn)	?	13µM	.[9.24 µM]	.	.	?
C/C(=N\OCC(=O)Nc1ccccc1Br)c1cccs1	.	.	.	?	0.15µM	.
CCCc1cc(=O)[nH]c(Nc2ccc(C)c(O)c2)n1	.	/	/	/	/	.
CCOc1cc(-c2noc(N)c2C(=O)OC)cc(OCC)c1OCC	12µM	.	.	.	.	.
Cc1ccc(CCNC(=O)c2ccc(CS(=O)(=O)c3ccc(Br)cc3)o2)cc1	.	/	/	/	/	.
Cc1noc(C)c1S(=O)(=O)N(CC(=O)N1CCc2ccccc21)c1ccc(C(C)C)cc1	.	.	.	.	.	.
O=C(CN(c1cccc(Br)c1)S(=O)(=O)c1ccccc1)N1CCc2ccccc2C1	.	/	/	/	/	.
CCOC(=O)c1c(S(=O)(=O)N2CCC(C(=O)NCc3cccc(C)c3)CC2)c(C)n(C)c1C	.	/	/	/	/	.
CC(C)CCn1c(N)c(S(=O)(=O)c2cccs2)c2nc3ccccc3nc21	21µM	22µM	?	.	?	.
Cc1ccc(-n2nc(CC#N)c(C#N)c2N)cc1	.	.	.	.	.	.
CCOC(=O)C1(Cc2ccc(OC)cc2)CCN(C(=O)c2ccc3[nH]ccc3c2)CC1	.	13µM	26µM	12µM	?	?
CCOC(=O)c1c(NC(=O)c2cc(=O)c3cc(C)cc(C)c3o2)sc(C)c1C	.	/	/	/	/	.
CC1=NN(c2nc(C)cc(C)n2)C(=O)C1CCC(C)C (stereo not drawn)	.	7.9µM	10µM	.	?	.
Cc1ccc(S(=O)(=O)Nc2ccccc2N2CCOCC2)cc1	?	21µM	18µM	?	?	13µM
CCOC(=O)c1c(CCl)nc2ccccc2c1-c1ccccc1	.	.	.	?	?	.
CCn1c2ccccc2c2cc(Nc3cc(C)nc4ncnn34)ccc21	?	0.581µM	1.03µM	?	?	0.231µM
COCC(=O)Nc1ccc2c(c1)OCC(=O)N2Cc1ccc(C)cc1	.	.	.	23.1µM	.	.
CCn1c(Cc2cccc3ccccc23)nnc1SCC(=O)Nc1nccs1	18µM	.	.[9.24 µM]	.	.	.
COCCN1CSC(=S)N(Cc2ccco2)C1	.	.	.	?	5.8µM	.
CSc1nn(Cc2ccc(F)cc2)c(N(C(C)=O)C(C)=O)c1S(=O)(=O)c1ccccc1	.	/	/	/	/	.
COc1cccc(NC(=O)Cn2c(=O)n(Cc3ccc(F)cc3)c(=O)c3sc4ccccc4c32)c1	.	/	/	/	/	.
Cc1ccc(C(=O)/C=C/c2ccc(-c3ccc(C)cc3)o2)cc1	.	.	.	21µM	.	.
CCc1ccc(CNC(=O)CSc2cc(=O)n(C)c3ccc(Cl)cc23)cc1	.	/	/	/	/	.
